Measurements taken from PubChem BioAssay AID1650 (Southern Research Specialized Biocontainment Screening …, 2009).
Potency and affinity values are given separately. Unmarked numbers belong to inactive results. How the calls were made is not given here.

Test: mammalian cell viability reduction – secondary assay, cytotoxicity control for West Nile virus antiviral project, dose response (AID 1650)
Conditions: Mammalian host cell viability, cytotoxicity counter-screen; series mostly up to 10 µM; viability: at the top concentration
For `Cc1coc(NC(=O)CSc2nc(-c3ccncc3)cc(C(F)(F)F)c2C#N)n1`, the “viability” value was 82.6%. For `Cc1onc(-c2ccccc2Cl)c1C(=O)O/N=C(\N)c1ccc([N+](=O)[O-])o1`, the “viability” value was 80.7%. For `O=C(c1ccc2c(=O)n(Cc3ccc4c(c3)OCO4)c(=O)[nH]c2c1)N1CCN(c2ccccc2)CC1`, the “viability” value was 87.6% [at 20 µM]. For `Cc1cc(OCc2cc(C(=O)NCCN3CCCCC3CO)no2)cc(C)c1Cl` (stereo not given), the “viability” value was 77.3% [at 20 µM]. In the case of `CCN(CC)CCNC(=O)c1ccc(NC(=O)c2cccc(S(=O)(=O)N3c4ccccc4CC3C)c2)cc1` (stereo not given), the “viability” value is reported as 85.1%. In the case of `Cc1cccc2c1NC(=O)/C2=C\C(=O)c1cccs1`, the “viability” value is reported as 82.2%. For `COc1ccc(/C=C2/SC(=S)N(CCC(=O)N3CCN(C)CC3)C2=O)cc1`, the “viability” value was 83.4%. In the case of `Cc1cccc(CN2CCC(CNC(=O)CSc3cc(=O)n(C)c4cc(Cl)ccc34)CC2)c1`, the “viability” value is reported as 78.6%. With `CC(=O)N[C@@H](C)C(=O)N1CCC(n2nccc2NC(=O)CCCc2ccccc2)CC1` the “viability” value was 91.7%. In the case of `CN(C)CCCN1c2ccc([N+](=O)[O-])cc2CCc2cc([N+](=O)[O-])ccc21`, the “viability” value is reported as 92.4% [at 20 µM]. With `Cc1ccc(S(=O)(=O)N(C)C)cc1NC(=O)c1cncc(Br)c1` the “viability” value was 81%. With `CCCCN(CC)CCCNC(=S)Nc1ccc2nc(N3CCN(CC)CC3)cc(C)c2c1` the “viability” value was 80%. In the case of `Cc1cc(C)nc(S/C=C/C(=O)c2ccccc2F)n1`, the “viability” value is reported as 77.7% [at 20 µM]. With `O=C(NCCCN1CCOCC1)c1cc2c([nH]c3ccccc32)c(-c2cccc(Br)c2)n1` the “viability” value was 74.5% [at 20 µM]. With `Cc1ccc(CN(Cc2cc3cccc(C)c3[nH]c2=O)C(=S)NCCCN(C)C)cc1` the “viability” value was 73.8% [at 20 µM]. With `CCOc1ccc(NC(=NCc2ccc3c(c2)OCO3)SC2CC(=O)N(c3ccc(OCC)cc3)C2=O)cc1` (stereo not given) the “viability” value was 79.3% [at 20 µM]. In the case of `CCCN1CCN(C(=S)Nc2ccc3nc(N4CCN(CC)CC4)cc(C)c3c2)CC1`, the “viability” value is reported as 81.2%. In the case of `Cc1cc(C)cc(SCc2noc(C(=O)NCCN(C)C)c2C(=O)NCCN(C)C)c1`, the “viability” value is reported as 86.1%. In the case of `O=C(Nc1ccc(Nc2ccccc2)cc1)C(Cl)Cl`, the “viability” value is reported as 78.6%. For `O=C(CCC1CCCC1)N=C1SC2CS(=O)(=O)CC2N1Cc1ccccc1` (stereo not given), the “viability” value was 85.2%. With `O=C(CN1CCCC1)Nc1ccc(-c2nc3cc(NC(=O)CN4CCCC4)ccc3o2)cc1` the “viability” value was 82.9%. For `CC(C)Cc1nc2oc3c(NCCCN4CCOCC4)ncnc3c2c2c1CCC2`, the “viability” value was 80.2%. For `COc1cc(CNC(C)(C)C)cc(Br)c1OCc1cccs1`, the “viability” value was 88.1% [at 20 µM]. For `CCCN1CCN(CCCNC(=O)c2ccc3nc(N4CCC(C)CC4)sc3c2)CC1`, the “viability” value was 84.4%. For `CC1CCCN(CCCNC(=O)c2ccc3c(c2)N(Cc2ccccc2F)C(=O)c2ccccc2S3(=O)=O)C1` (stereo not given), the “viability” value was 85.2%. In the case of `CCOC(=O)c1sc(NC(=O)Nc2ccccc2)cc1C`, the “viability” value is reported as 88.8% [at 20 µM]. For `CCOc1ccc(-c2cc(C(=O)NCCCN3CCN(CC)CC3)c3ccccc3n2)cc1`, the “viability” value was 82%. For `OC(COc1ccc(CNCCc2ccc(C(F)(F)F)cc2)cc1)CN1CCCCC1` (stereo not given), the “viability” value was 91.1%. In the case of `Cc1c(/C=N/NC(=O)C(C)(C)Oc2ccc(Cl)cc2)cnn1C`, the “viability” value is reported as 97.1%. With `Nc1nonc1-n1nnc(C(=O)N/N=C/c2ccc(OCc3ccccc3)cc2)c1CNc1ccccc1` the “viability” value was 82.2% [at 20 µM]. In the case of `CCOC(=O)C(=Cc1ccc(F)cc1)C(=O)OCC`, the “viability” value is reported as 73.7%. For `CCN(CC)CCn1c(=N)n(CC(=O)c2ccc(Br)s2)c2ccccc21`, the “viability” value was 77.2% [at 20 µM]. For `CN(C)c1nc(=Nc2cccc(Cl)c2)ss1`, the “viability” value was 81.4%. In the case of `CCCN1CCN(CCCNC(=O)c2cc3c(s2)-c2ccccc2OC3)CC1`, the “viability” value is reported as 74.4%. With `N#CC(C(=O)NC1CCCCC1)c1nc2ccccc2nc1N1CCN(c2ccc(F)cc2)CC1` (stereo not given) the “viability” value was 86.4% [at 20 µM]. For `CN1CCN(C(=O)CCN2C(=O)/C(=C/c3ccc(F)cc3)SC2=S)CC1`, the “viability” value was 75.9%. In the case of `COC1(OC)C=CC(=O)C=C1NC(=O)c1ccccc1OC(C)=O`, the “viability” value is reported as 71.4%. In the case of `CCCCCCn1c(SCC(=O)Nc2cc(C)on2)nc2ccccc2c1=O`, the “viability” value is reported as 71.4%. For `Cc1cccc(CN2CCC(CNC(=O)Nc3ccc(F)c(Cl)c3)CC2)c1`, the “viability” value was 86.1% [at 20 µM]. For `COc1cc(/C=C/C(=O)c2ccc(NS(=O)(=O)c3ccc(C)cc3)cc2)cc(OC)c1O`, the “viability” value was 75.7%.
